Luciferase inh – Firefly luciferase inhibition profiling of diverse chemical library using quantitative high-throughput screening. Luciferin 4-monooxygenase (Photinus pyralis), P08659. purified P. pyralis luciferase, luminescence, biochemical. Potency, µM (highest dose often 115 µM), hits mostly inhibitors. actives 2.5% (n = 76,000); further: potency means the concentration at half of the fitted maximal effect; on the % scale 0 is the no-effect control and ±100 the full control effect; nearly all actives have a fitted effect of over 65% in size
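Cell-free enzyme assay, 10nM P. pyralis luciferase, luciferin and ATP each at 10uM. Inhibition profiled over a 6-point titration, read as luminescence.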
hNpr1 antagonist – Natriuretic polypeptide receptor (hNpr1) antagonism - Primary qHTS; Atrial natriuretic peptide receptor 1 (Homo sapiens), P16066; HEK293 hNpr1 GloSensor cGMP, ANP-stimulated luminescence; Potency, µM (highest dose often 46.3 µM), without a hit: top-dose activity change, negative = inhibition, hits mostly inhibitors; actives 1.6% (n = 76,000); calls by dose curve; further: potency means the concentration at half of the fitted maximal effect; on the % scale 0 is the no-effect control and ±100 the full control effect; nearly all actives have a fitted effect of over 60% in size
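Compound pre-incubated 30 min at room temperature on GloSensor-loaded HEK293 cells stably carrying hNpr1 and the pGS-40F cGMP biosensor. Stimulation uses hNppA at 0.1 nM final; luminescence is taken at baseline and 20 min post-agonist.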
GPT2 inh – Primary qHTS assay for inhibitors of Glutamate pyruvate transaminase 2 (GPT2). Alanine aminotransferase 2 (Homo sapiens), Q8TD30. Recombinant GPT2, coupled pyruvate oxidase/HRP Amplex Red fluorescence. Potency, µM (doses to about 57.7 µM), for inactives: top-dose activity change, negative = inhibition, hits mostly inhibitors. actives 0.25% (n = 100,000). AID 1671188, 2021; further: potency means the concentration at half of the fitted maximal effect; on the % scale 0 is the no-effect control and ±100 the full control effect; nearly all actives have a fitted effect of over 60% in size
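Inhibition is scored from Amplex Red fluorescence generated when pyruvate oxidase and HRP act on pyruvate released by GPT2. Reactions contain 10ng/uL enzyme, 250uM a-KG and 2mM L-alanine and run 30 min at room temperature.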
NIH3T3 tox – Cytotoxic Profiling in NIH 3T3 Cell Line of Diverse Libraries Using Quantitative High-Throughput Screening; Potency, µM (highest dose often 96.7 µM), without a hit: at the top dose activity change, negative = cytotoxicity, hits mostly inhibitors; actives 4.3% (n = 94,000); NIH 3T3 viability, CellTiter-Glo ATP luminescence, 48-72 h; AID 1345082, 2018; further: potency means the concentration at half of the fitted maximal effect; on the % scale 0 is the no-effect control and ±100 the full control effect; nearly all actives have a fitted effect of over 55% in size
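Mouse fibroblast NIH 3T3 cells, 400 per well, received compound via pintool and were incubated for 48 or 72 hr prior to CellTiter-Glo ATP luminescence measurement.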
HEK cytotox – Cytotoxic Profiling in HEK 293 Cell Line of Diverse Libraries Using Quantitative High-Throughput Screening; HEK 293 viability, ATP luminescence (CellTiter-Glo), 48-72 h; Potency, µM (titrated, usually from 115 µM), for inactives: at the highest dose activity change, negative = cytotoxicity, actives largely listed as inhibitors; actives 6.6% (n = 94,000); AID 1345083, 2018; further: potency means the concentration at half of the fitted maximal effect; on the % scale 0 is the no-effect control and ±100 the full control effect; nearly all actives have a fitted effect of over 60% in size
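HEK 293 cells seeded at 250 cells/well were exposed to compound for 48 or 72 hr at 37 degree Celsius. Viability taken as ATP content by CellTiter-Glo luminescence.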
GPT2 inh cnf – Confirmatory qHTS assay for inhibitors of Glutamate pyruvate transaminase 2 (GPT2). shares compounds with GPT2 inh. actives 90% (n = 95). AID 1671187, 2021. GPT2 enzyme, coupled Amplex Red pyruvate fluorescence. Potency, µM, actives largely listed as inhibitors
An asterisk follows results filed as active; i = inactive; ? = inconclusive; . = not tested or not shown; ! = not active in a repeat; [ ] = remark or other dose. A selection: hits, their analogues and other compounds. The true share with any hit is near 10%. Unless noted, the call rests on the fitted dose curve; in most records, active means well fitted curve in the direction sought with a large enough effect; inconclusive means small, poorly fitted or top-dose-only effect, or another doubt; inactive means no such curve, though single readings can be large; an effect the other way counts as inactive or inconclusive.

SMILES	Luciferase inh	hNpr1 antagonist	GPT2 inh	NIH3T3 tox	HEK cytotox	GPT2 inh cnf
COc1ccc(-c2noc(-c3cccn3CC(=O)N3CCN(c4ccc(F)cc4)CC3)n2)cc1F	i	4%	-2%	i	8%	.
COc1cc(N2CCOCC2)ccc1Nc1ncc(Cl)c(Nc2ccccc2NS(C)(=O)=O)n1	.	.	5µM*	.	.	1.5*
CC(=O)N1CCC(c2nn(-c3ccc(F)cc3)c(=O)[nH]2)CC1	i	23%[70.6 µM]	-8%[88.5 µM]	-21%[138 µM]	-22%[172 µM]	.
COc1ccc(-c2ccc3nc(-c4cccc(Cl)c4)oc3c2)c(OC)c1OC	?	-6%	?	-18%	?	2.4*
CC(C)N1CC(C(=O)NCCc2ccc(F)cc2)NC1=O (stereo not drawn)	.	.	i	-26%[138 µM]	-15%[172 µM]	.
CCc1nc(C(N)=O)c(Nc2ccc(N3CCC(N4CCN(C)CC4)CC3)c(OC)c2)nc1NC1CCOCC1	.	.	8.6µM*	.	.	3.1*
COCCN1CC(CO)C2(CCN(C(=O)c3ccc(C(C)C)cc3)CC2)C1 (stereo not drawn)	i	1%	i	-27%	?	.
COc1ccc(CCC(=O)N2CCOc3ccc(N4CCCC4)cc3C2)cc1	.	.	3.2µM*	?	?	1.5*
O=C(NCc1ccccc1F)c1ccc2oc(-c3ccccn3)nc2c1	.	.	-10%	?	?	.
O=C(c1nc(-c2cccc(C(F)(F)F)c2)c2cnccn12)N1CCCC1	i	23%	i	?	?	.
Cc1nnc(CN(C)c2ccc(-c3nc(CCCc4ccccc4)no3)cn2)o1	?	?	-6%	-8%	?	.
CCCn1ncc(N2CCC(C(=O)N(CCCOC)Cc3ccc4c(c3)CCCN4CC)CC2)cc1=O	.	.	10µM*	35µM*	22µM*	1.7*
O=C(NC1CCN(c2cc(N3CCOCC3)cnn2)C1)C1CCCC1 (stereo not drawn)	.	.	i	-27%	-11%	.
COc1ccc(C(=O)N2CCCN(c3ccnc4ccnn34)CC2)cc1	.	.	-21%	-36%	?	.
OCCN(CCO)c1nc(N2CCCCC2)c2nc(N(CCO)CCO)nc(N3CCCCC3)c2n1	.	.	6.3µM*!	.	.	1.7*
Cc1cnc(Nc2ccc(F)cc2Cl)nc1-c1c[nH]c(C(=O)NC(CO)c2cccc(Cl)c2)c1 (stereo not drawn)	.	.	7.1µM*	.	.	3.4*
c1ccc(Nc2cc3c(cn2)NCCN(Cc2ccccn2)C3)cc1	i	2%[70.6 µM]	-81%[88.5 µM]	-18%[138 µM]	?	3.5*
C[C@@H]1CN(C(=O)c2cc(N3CCOCC3)cc3c2OCCN3C)C[C@H](C)O1	.	.	.	.	.	4.4*
CN1CCN(C)c2cc(Nc3ccc(N4CCOCC4)cc3)ncc2C1	.	.	.	.	.	7*
Cn1ccc2cc(NCc3nnc(C(=O)N4CCC[C@@H]4CN4CCCC4)n3-c3ccccc3)ccc21	?	3%	?	?	-25%	?
COc1cc(N2CCOCC2)ccc1Nc1ncc(F)c(Nc2ccccc2NS(C)(=O)=O)n1	.	.	3.2µM*	.	.	1.9*
CN(C)c1ccc(Nc2nc(N)n(C(=O)c3c(F)cccc3F)n2)cc1	.	.	3.2µM*	.	.	1.2*
COc1ccc(CN2CCNc3cnc(Nc4ccccc4)cc3C2)cc1O	i	0%[70.6 µM]	?	?	?	5*
Cc1nnc2ccc(N3CCC(NC(=O)c4ccc(F)cc4)C3)nn12 (stereo not drawn)	.	.	.	-15%[138 µM]	-2%[172 µM]	.
O=C(C1CCCC1)N1CCC(C(=O)N2CCCC2c2ccccn2)CC1 (stereo not drawn)	i	4%	3%	-16%	-11%	.
SMILES	Luciferase inh	hNpr1 antagonist	GPT2 inh	NIH3T3 tox	HEK cytotox	GPT2 inh cnf
c1csc(-c2nc3nccc(-c4ccsc4)n3n2)c1	i	1%	i	?	?	.
O=C(Cc1ccc(F)cc1)NCCNC(=O)c1ccc(-c2cncnc2)cc1	.	.	.	-14%	-5%	.
CC(C)c1ccc(C(=O)N2CCc3[nH]nc(C(=O)NCCCc4ccccc4)c3C2)cc1	i	0%	i	0%	-1%	.
O=C(C1CCCN([S+](=O)([O-])c2cccs2)C1)N1CCCC1c1nc2ccncc2[nH]1 (stereo not drawn)	.	.	i	-9%	3%	.
CCN(CC)c1ccc(NC(=O)CCn2ccn3nc4c(c3c2=O)CCCC4)c(C)c1	i	-3%	?	40µM*	?	1.7*
CC1CCCN(c2ncnc3c2CN(C2CCNCC2)C(=O)CN3C)C1 (stereo not drawn)	.	.	i	-2%	-8%	.
Oc1ccccc1CN1CCNc2cnc(Nc3ccccc3)cc2C1	i	?	6.3µM*	?	?	6.3*
